Assay results taken from article PMC7862700, “An all-to-all approach to the identification of sequence-specific readers for epigenetic DNA modifications on cytosine”.

Experiments:
Test in all cases: DAPPL (digital affinity profiling via proximity ligation, sequencing); 10 mM Tris-HCl pH 7.5, 50 mM NaCl, 1 mM DTT, 4% glycerol, room temperature, 30 min; GST-TFs on glutathione beads, 16-mer random dsDNA library, 0.1% formaldehyde crosslink after washing; high values mean tight binding
Conditions in all cases: protein: recombinant; tags: N-terminal GST; dsDNA, one strand shown
ELK1 = target: T1, ELK1 (Homo sapiens, UniProt P19419 1-428)
T1 sequence: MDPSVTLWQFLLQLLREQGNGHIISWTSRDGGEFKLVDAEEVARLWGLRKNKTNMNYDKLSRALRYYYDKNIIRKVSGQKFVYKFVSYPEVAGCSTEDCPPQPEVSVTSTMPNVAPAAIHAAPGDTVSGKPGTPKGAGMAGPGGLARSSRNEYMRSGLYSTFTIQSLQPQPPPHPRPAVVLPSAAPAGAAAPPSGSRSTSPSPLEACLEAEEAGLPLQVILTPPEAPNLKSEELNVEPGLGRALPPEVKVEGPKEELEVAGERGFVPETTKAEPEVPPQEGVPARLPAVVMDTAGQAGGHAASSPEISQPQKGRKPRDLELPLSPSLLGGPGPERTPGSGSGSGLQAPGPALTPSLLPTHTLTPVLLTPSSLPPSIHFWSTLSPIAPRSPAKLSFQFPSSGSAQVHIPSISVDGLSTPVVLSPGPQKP
Summary of the method: (§1)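 After expression in yeast as GST fusions, human transcription factors were bound to glutathione beads, DNA-barcoded and mixed with a tag-only sample. The pools were incubated with 200 nmole of a 16-mer random double-stranded DNA library in Tris/NaCl/DTT/glycerol buffer (30 min, room temperature), washed and crosslinked with 0.1% formaldehyde. Proximity ligation with BsaI/T4 ligase ran for 1 h at 37 °C, before PCR amplification and sequencing on an Illumina NextSeq500. Binding signal is a hexamer's read frequency for a factor divided by its frequency for the tag-only sample.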

GABPA = target: T2, GABPA (Homo sapiens, UniProt Q06546 1-454)
T2 sequence: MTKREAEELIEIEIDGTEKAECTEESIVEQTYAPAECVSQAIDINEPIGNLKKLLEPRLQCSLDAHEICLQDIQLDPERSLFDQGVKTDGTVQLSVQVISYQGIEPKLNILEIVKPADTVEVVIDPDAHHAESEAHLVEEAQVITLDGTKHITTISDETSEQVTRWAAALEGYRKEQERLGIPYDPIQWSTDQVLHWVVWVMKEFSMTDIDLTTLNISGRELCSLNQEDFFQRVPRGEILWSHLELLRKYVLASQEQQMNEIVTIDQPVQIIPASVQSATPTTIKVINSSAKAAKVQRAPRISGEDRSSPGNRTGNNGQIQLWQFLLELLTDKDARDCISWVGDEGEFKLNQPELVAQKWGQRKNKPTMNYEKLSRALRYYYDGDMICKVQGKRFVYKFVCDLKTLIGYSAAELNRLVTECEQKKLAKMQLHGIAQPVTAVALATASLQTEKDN
Summary of the method: as §1

ERG = target: T3, ERG (Homo sapiens, UniProt P11308 1-479)
T3 sequence: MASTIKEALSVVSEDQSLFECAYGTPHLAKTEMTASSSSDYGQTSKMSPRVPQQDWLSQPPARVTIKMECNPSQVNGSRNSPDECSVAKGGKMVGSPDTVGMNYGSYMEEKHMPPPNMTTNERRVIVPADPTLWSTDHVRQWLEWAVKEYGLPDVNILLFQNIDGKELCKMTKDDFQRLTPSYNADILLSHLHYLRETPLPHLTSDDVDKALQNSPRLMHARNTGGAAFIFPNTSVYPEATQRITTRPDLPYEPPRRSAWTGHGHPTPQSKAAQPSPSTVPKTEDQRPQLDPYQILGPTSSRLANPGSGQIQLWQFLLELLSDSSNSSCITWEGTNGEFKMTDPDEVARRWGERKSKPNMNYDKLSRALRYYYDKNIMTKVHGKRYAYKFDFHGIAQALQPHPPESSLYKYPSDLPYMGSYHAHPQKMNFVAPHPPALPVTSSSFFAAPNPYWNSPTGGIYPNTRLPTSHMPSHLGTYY
Summary of the method: as §1

ELF1 = ELF1 (Homo sapiens, UniProt P32519 1-619)
ELF1, sequence (P32519 whole entry): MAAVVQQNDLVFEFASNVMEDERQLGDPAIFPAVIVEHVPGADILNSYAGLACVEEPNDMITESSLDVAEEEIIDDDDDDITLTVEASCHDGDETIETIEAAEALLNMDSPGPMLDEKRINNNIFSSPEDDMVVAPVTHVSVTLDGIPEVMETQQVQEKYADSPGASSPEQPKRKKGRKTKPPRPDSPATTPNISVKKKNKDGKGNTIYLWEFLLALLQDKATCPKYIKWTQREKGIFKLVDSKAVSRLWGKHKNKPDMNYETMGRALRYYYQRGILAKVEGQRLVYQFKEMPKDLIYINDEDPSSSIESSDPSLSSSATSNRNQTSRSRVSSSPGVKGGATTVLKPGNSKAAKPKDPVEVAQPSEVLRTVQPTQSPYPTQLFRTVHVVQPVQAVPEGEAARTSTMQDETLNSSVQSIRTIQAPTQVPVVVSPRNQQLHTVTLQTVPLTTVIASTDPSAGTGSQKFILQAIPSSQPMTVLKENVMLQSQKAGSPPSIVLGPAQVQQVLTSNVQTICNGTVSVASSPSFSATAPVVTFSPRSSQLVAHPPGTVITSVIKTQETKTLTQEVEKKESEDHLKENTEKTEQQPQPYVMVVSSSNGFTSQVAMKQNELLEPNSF
Summary of the method: as §1

ELK3 = target: T4, ELK3 (Homo sapiens, UniProt P41970 1-407)
T4 sequence: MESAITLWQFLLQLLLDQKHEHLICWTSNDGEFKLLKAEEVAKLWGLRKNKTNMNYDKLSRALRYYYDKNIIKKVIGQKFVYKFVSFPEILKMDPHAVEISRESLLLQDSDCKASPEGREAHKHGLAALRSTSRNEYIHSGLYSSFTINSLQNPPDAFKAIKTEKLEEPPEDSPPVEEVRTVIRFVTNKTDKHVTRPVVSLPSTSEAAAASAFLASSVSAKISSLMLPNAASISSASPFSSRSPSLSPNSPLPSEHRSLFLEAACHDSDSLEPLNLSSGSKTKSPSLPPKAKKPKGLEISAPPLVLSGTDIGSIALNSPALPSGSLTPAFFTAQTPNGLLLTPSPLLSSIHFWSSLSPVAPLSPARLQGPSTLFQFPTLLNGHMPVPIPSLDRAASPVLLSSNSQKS
Summary of the method: as §1

ETV5 = ETV5 (Homo sapiens, UniProt P41161 1-510)
ETV5, sequence (P41161 whole entry): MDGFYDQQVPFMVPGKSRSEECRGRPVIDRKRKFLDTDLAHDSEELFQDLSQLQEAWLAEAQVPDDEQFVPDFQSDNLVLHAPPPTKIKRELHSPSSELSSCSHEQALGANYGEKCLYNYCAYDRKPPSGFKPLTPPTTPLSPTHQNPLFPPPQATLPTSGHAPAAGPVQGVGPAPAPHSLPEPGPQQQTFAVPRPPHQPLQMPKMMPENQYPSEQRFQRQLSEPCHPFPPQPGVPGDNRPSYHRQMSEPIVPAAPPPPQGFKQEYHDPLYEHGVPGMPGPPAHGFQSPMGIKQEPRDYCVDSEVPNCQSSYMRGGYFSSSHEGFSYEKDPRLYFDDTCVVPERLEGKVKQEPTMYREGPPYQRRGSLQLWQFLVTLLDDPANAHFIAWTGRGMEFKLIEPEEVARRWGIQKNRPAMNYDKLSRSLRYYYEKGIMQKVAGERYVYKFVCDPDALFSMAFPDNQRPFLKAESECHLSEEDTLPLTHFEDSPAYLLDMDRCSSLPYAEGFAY
Summary of the method: as §1

SPIC = target: T5, SPIC (Homo sapiens, UniProt Q8N5J4 1-248)
T5 sequence: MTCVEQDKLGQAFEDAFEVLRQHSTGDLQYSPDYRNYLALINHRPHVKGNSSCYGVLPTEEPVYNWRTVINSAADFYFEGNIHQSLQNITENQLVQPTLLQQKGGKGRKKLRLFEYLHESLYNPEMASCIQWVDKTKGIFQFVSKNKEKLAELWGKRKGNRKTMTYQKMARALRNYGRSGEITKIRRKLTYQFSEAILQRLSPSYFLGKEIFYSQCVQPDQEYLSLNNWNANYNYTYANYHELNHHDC
Summary of the method: as §1

ELF4 = ELF4 (Homo sapiens, UniProt Q99607 1-663)
ELF4, sequence (Q99607 whole entry): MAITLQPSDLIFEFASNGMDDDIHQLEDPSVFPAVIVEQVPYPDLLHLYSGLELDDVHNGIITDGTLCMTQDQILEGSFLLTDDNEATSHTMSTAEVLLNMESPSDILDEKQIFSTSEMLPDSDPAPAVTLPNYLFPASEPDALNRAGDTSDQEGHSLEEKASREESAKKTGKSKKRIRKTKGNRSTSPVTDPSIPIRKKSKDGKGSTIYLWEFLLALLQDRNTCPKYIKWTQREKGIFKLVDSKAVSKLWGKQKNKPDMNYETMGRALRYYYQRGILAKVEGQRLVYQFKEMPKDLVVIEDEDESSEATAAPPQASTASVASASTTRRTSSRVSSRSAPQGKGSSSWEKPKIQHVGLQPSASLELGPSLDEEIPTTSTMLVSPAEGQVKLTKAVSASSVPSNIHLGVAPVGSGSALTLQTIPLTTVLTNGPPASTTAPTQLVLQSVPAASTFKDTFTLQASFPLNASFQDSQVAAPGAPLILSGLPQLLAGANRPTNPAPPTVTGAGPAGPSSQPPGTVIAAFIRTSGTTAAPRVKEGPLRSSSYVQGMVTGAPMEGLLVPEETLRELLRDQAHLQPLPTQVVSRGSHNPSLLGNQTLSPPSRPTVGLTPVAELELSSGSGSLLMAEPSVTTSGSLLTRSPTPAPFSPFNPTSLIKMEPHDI
Summary of the method: as §1

ELK4 = target: T6, ELK4 (Homo sapiens, UniProt P28324-2 1-405)
T6 sequence: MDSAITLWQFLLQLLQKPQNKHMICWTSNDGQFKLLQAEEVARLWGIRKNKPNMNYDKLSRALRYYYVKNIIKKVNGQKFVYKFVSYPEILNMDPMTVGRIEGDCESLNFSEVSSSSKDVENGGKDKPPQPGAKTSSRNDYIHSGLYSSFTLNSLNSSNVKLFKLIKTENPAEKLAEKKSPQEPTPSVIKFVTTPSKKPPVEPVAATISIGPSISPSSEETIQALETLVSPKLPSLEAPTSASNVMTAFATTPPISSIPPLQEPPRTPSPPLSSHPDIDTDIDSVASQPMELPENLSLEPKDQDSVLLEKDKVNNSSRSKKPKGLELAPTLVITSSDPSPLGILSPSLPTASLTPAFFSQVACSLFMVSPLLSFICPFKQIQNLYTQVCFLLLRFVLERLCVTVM
Summary of the method: as §1

ERF = target: T7, ERF (Homo sapiens, UniProt P50548 1-548)
T7 sequence: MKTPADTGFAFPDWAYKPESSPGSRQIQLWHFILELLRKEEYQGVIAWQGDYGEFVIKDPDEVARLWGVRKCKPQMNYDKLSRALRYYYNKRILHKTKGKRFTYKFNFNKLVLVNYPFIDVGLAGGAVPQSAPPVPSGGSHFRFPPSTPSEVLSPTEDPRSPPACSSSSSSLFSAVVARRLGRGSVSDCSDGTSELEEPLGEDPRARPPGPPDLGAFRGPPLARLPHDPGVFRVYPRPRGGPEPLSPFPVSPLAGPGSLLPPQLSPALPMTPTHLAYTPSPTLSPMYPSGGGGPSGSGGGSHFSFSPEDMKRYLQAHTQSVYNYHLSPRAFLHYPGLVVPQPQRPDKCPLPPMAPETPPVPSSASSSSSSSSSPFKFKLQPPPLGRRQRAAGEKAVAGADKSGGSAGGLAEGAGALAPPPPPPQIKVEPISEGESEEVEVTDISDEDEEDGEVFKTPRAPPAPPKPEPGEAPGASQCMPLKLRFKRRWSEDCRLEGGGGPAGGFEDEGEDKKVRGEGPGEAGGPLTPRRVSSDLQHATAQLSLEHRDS
Summary of the method: as §1

ETS2 = target: T8, ETS2 (Homo sapiens, UniProt P15036 1-469)
T8 sequence: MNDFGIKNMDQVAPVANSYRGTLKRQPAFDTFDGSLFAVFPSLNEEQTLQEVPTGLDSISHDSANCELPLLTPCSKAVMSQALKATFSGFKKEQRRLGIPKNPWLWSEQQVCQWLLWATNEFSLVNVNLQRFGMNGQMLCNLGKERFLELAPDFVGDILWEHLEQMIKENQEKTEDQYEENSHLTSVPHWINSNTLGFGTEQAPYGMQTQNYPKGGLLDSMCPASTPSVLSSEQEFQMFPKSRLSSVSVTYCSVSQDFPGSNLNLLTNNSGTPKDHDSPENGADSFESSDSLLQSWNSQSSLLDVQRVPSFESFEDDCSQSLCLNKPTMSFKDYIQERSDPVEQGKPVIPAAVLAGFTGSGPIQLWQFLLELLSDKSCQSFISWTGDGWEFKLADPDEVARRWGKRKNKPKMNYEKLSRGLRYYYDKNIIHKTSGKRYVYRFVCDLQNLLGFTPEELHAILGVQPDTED
Summary of the method: as §1

ETV6 = ETV6 (Homo sapiens, UniProt P41212 1-452)
ETV6, sequence (P41212 whole entry): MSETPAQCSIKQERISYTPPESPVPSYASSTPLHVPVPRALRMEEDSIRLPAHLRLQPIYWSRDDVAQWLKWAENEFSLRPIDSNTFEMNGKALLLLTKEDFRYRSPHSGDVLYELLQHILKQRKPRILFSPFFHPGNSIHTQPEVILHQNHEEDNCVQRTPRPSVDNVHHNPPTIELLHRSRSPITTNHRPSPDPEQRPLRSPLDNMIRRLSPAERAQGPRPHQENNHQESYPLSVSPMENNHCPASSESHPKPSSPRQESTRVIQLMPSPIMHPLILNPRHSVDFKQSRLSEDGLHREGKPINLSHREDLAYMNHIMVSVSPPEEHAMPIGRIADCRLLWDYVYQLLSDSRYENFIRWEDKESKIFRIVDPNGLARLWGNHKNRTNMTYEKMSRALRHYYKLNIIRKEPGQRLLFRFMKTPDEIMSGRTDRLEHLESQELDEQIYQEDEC
Summary of the method: as §1

EHF = target: T9, EHF (Homo sapiens, UniProt Q9NZC4 1-300)
T9 sequence: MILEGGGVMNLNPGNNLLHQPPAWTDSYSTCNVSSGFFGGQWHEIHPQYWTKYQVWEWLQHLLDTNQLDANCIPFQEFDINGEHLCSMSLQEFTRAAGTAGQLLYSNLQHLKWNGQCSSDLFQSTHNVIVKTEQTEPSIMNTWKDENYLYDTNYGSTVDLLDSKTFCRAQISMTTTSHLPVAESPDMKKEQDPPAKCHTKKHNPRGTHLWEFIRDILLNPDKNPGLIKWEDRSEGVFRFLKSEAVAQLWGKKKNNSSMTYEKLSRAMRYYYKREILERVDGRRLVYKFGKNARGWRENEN
Summary of the method: as §1

SPIB = SPIB (Homo sapiens, UniProt Q01892 1-262)
SPIB, sequence (Q01892 whole entry): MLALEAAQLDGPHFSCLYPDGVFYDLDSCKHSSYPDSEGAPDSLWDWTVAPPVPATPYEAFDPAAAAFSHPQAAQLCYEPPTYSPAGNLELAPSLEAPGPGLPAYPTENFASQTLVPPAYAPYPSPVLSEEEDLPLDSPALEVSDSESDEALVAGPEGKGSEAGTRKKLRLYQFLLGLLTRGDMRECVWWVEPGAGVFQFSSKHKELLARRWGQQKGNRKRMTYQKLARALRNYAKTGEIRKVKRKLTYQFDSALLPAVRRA
Summary of the method: as §1

ETV1 = ETV1 (Homo sapiens, UniProt P50549 1-477)
ETV1, sequence (P50549 whole entry): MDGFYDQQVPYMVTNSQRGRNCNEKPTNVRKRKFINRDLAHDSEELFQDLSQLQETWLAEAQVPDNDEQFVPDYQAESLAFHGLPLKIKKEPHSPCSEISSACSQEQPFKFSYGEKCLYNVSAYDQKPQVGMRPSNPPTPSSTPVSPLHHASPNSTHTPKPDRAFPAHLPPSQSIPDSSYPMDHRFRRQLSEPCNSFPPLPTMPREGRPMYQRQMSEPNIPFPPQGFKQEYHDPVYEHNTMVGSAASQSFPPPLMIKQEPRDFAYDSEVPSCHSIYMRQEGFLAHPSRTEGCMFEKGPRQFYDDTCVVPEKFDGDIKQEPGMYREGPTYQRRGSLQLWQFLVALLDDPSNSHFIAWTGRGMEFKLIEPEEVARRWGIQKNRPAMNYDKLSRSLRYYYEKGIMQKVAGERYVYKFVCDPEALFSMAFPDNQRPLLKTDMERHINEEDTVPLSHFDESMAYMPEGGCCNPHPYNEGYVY
Summary of the method: as §1

ETV3 = target: T10, ETV3 (Homo sapiens, UniProt P41162-2 1-143)
T10 sequence: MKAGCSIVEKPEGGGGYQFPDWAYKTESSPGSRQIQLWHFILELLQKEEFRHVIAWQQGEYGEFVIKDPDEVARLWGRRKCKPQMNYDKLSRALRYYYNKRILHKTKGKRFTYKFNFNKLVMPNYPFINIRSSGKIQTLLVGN
Summary of the method: as §1

Sequence	binding signal (ELK1)	binding signal (GABPA)	binding signal (ERG)	binding signal (ELF1)	binding signal (ELK3)	binding signal (ETV5)	binding signal (SPIC)	binding signal (ELF4)	binding signal (ELK4)	binding signal (ERF)	binding signal (ETS2)	binding signal (ETV6)	binding signal (EHF)	binding signal (SPIB)	binding signal (ETV1)	binding signal (ETV3)
CGCCCA	1.13 fold enrichment (6-mer frequency, TF over GST control)	1.11 fold enrichment (6-mer frequency, TF over GST control)	1.06 fold enrichment (6-mer frequency, TF over GST control)	1.04 fold enrichment (6-mer frequency, TF over GST control)	1.04 fold enrichment (6-mer frequency, TF over GST control)	1.01 fold enrichment (6-mer frequency, TF over GST control)	1.06 fold enrichment (6-mer frequency, TF over GST control)	1.04 fold enrichment (6-mer frequency, TF over GST control)	1.04 fold enrichment (6-mer frequency, TF over GST control)	1.08 fold enrichment (6-mer frequency, TF over GST control)	1.04 fold enrichment (6-mer frequency, TF over GST control)	1.09 fold enrichment (6-mer frequency, TF over GST control)				
GAACTG			1.06 fold enrichment (6-mer frequency, TF over GST control)	1.02 fold enrichment (6-mer frequency, TF over GST control)		1.05 fold enrichment (6-mer frequency, TF over GST control)	1.26 fold enrichment (6-mer frequency, TF over GST control)	1.02 fold enrichment (6-mer frequency, TF over GST control)			1.02 fold enrichment (6-mer frequency, TF over GST control)		1.01 fold enrichment (6-mer frequency, TF over GST control)	1.01 fold enrichment (6-mer frequency, TF over GST control)	1.05 fold enrichment (6-mer frequency, TF over GST control)	1.09 fold enrichment (6-mer frequency, TF over GST control)
